The results in this text go back to PubChem BioAssay (Tox21).

A number with no mark means an inactive call. Records with an inconclusive call do not appear. Activity calls are given as the source filed them. Calls follow the shape of the dose curve; as a rule, active = well fitted curve in the direction sought with a large enough effect in the repeat runs; inconclusive = weak or mixed curves; inactive = no such curve, though single readings can be large; an effect the other way counts as inactive or inconclusive.

A short description of assay [1]: A CellTox Green Cytotoxicity Assay to monitor cytotoxicity in HEK293 cells - 32 hour (AID 1224881). Also: nearly all actives have a fitted effect of over 40% in size. Also: potency is read from the fitted curve at half-maximal effect. In a few lines:
(§1)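 Real-time, in one plate: 600 HEK293 cells/well with dead-cell DNA dye, pinned compound after 5 h, 37 C incubation over 40 h; viable cells give no appreciable fluorescence.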

Assay [2] can be described thus: A CellTox Green Cytotoxicity Assay to monitor cytotoxicity in HepG2 cells - 0 hour (AID 1224882). Also: nearly all actives have a fitted effect of over 35% in size. In a few lines: (§2)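 Cytotoxicity was tracked as dead-cell DNA fluorescence in HepG2 cells treated with test compounds at 37 C; each time-point value comes from one kinetic series spanning 0, 8, 16, 24, 32 and 40 h.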
The nature of assay [3]: A CellTox Green Cytotoxicity Assay to monitor cytotoxicity in HEK293 cells - 8 hour (AID 1224884). Also: nearly all actives have a fitted effect of over 35% in size. The procedure, abridged:
as §1

Assay [4] can be described thus: qHTS RealTime-Glo MT Cell Viability Assay in HepG2 cells - 16 hour (AID 1224885). Also: nearly all actives have a fitted effect of over 50% in size. In a few lines: (§3)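 HepG2 cells (600/well) were dispensed with RealTime-Glo reagents, incubated 5 h at 37 °C, then treated with compounds in DMSO for up to 40 h. Nonlytic NanoLuc luminescence reflecting viable cells was read at each stated time point.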
A general note: In qHTS, concentration-response curves come from the screen itself.

Assay [5] in a line: qHTS RealTime-Glo MT Cell Viability Assay in HEK293 cells - 24 hour (AID 1224886). Also: nearly all actives have a fitted effect of over 50% in size. Also: potency is read from the fitted curve at half-maximal effect. The procedure, abridged: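 HEK293 cells seeded with NanoLuc/prosubstrate reagent, rested 5 h at 37 C, then dosed and kept at 37 C up to 40 h. Nonlytic real-time luminescence from viable cells read at 0, 8, 16, 24, 32 and 40 h.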
The nature of assay [6]: qHTS RealTime-Glo MT Cell Viability Assay in HepG2 cells - 0 hour (AID 1224889). Also: nearly all actives have a fitted effect of over 50% in size. Also: potency is read from the fitted curve at half-maximal effect. The procedure, abridged: as §3
A short description of assay [7]: A CellTox Green Cytotoxicity Assay to monitor cytotoxicity in HepG2 cells - 32 hour (AID 1224883). Also: nearly all actives have a fitted effect of over 50% in size. Also: potency is read from the fitted curve at half-maximal effect. The procedure, abridged:
as §2

Assay [8] is described as follows: qHTS RealTime-Glo MT Cell Viability Assay in HEK293 cells - 8 hour (AID 1224887). Also: nearly all actives have a fitted effect of over 50% in size. Also: potency is read from the fitted curve at half-maximal effect. The procedure, abridged: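 Kinetic, non-lysing viability readout. Seed HEK293 (600/well) with reagent, incubate 5 h at 37 C/5% CO2, pin 23 nL compound in DMSO, incubate at 37 C, read luminescence at 0, 8, 16, 24, 32, 40 h.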
Assay [9] in a line: A CellTox Green Cytotoxicity Assay to monitor cytotoxicity in HEK293 cells - 16 hour (AID 1224888). Also: nearly all actives have a fitted effect of over 35% in size. Also: potency is read from the fitted curve at half-maximal effect. The procedure, abridged: as §1
Assay [10] in a line: A CellTox Green Cytotoxicity Assay to monitor cytotoxicity in HepG2 cells - 8 hour (AID 1224890). Also: nearly all actives have a fitted effect of over 45% in size. In a few lines: as §2

Consider `CSc1ccc(Oc2ccc(S(N)(=O)=O)cc2CN(C)C)cc1C`, for which the Potency result in assay [1], in assay [2], in [3], in assay [4] and in assay [6] was “inactive” in each case. The Potency in [5] is 49 µM (active).

Take `Cc1nc2ccccn2c(=O)c1CCN1CCC(C(=O)c2ccc(F)cc2)CC1`: the Potency entry in assay [1], in [7], in [3], in [4], in [9] and in [6] was “inactive” each time. The Potency was 7.56 µM (active) in assay [5] and 8.49 µM (active) in assay [8].

For the molecule `COCCOC(=O)C1=C(C)NC(C)=C(C(=O)OC/C=C/c2ccccc2)C1c1cccc([N+](=O)[O-])c1` (stereo not drawn), the Potency entry in assay [1], in assay [2], in assay [7], in assay [3], in assay [5] and in assay [10] was “inactive” in each case. In addition, the Potency in [6] was 6.74 µM (active).

On to `CC(=O)Nc1ccccc1C`, for which the Potency entry in assay [1], in assay [7], in assay [3], in assay [4], in assay [5] and in [8] was “inactive” throughout. The Potency entry in assay [9], in [6] and in assay [10] was “inactive” in each case.

Take `Cc1cc(OI)c(C(C)C)cc1-c1cc(C(C)C)c(OI)cc1C`: the Potency entry in [1], in assay [7], in assay [3], in assay [4], in [5] and in assay [8] was “inactive” each time. Also, the Potency result in assay [9] and in [10] was “inactive” each time.

As to `CCCCC/C(=C\c1ccccc1)CO`, the Potency in [1] is 43.1 µM (active); in [9], 48.4 µM (active). Also, the Potency entry in [2], in [7], in [4], in [5], in [6] and in [10] was “inactive” each time.

As for `CCCCC(=O)O[C@]1(C(=O)CO)[C@@H](C)C[C@H]2[C@@H]3CCC4=CC(=O)C=C[C@]4(C)[C@@]3(F)[C@@H](O)C[C@@]21C`, the Potency result in assay [1], in assay [2], in assay [7], in [3], in [9] and in assay [10] was “inactive” in each case. In addition, in assay [6], the Potency is 21.9 µM (active).

For `COc1ccccc1N=Nc1c(S(=O)(=O)O)cc2cc(S(=O)(=O)O)cc(NC(C)=O)c2c1O`, the Potency entry in assay [1], in [2], in assay [7], in assay [4], in assay [5] and in assay [8] was “inactive” each time. The Potency result in [9] and in [10] was “inactive” throughout.

On to `COC(=O)Nc1nc2ccc(C(=O)c3cccs3)cc2[nH]1`, for which the Potency entry in assay [1], in assay [2], in [3], in assay [4], in [9] and in assay [6] was “inactive” each time. The Potency result in [10] is “inactive”.

On to `C=CC(C)(O)CCCC(C)CCCC(C)CCCC(C)C` (stereo not drawn), for which the Potency entry in assay [1], in [7], in [3], in assay [4], in assay [5] and in assay [8] was “inactive” in each case. Moreover, the Potency entry in [9], in [6] and in [10] was “inactive” in each case.

Turning to `c1cc[c]([Bi]([c]2ccccc2)[c]2ccccc2)cc1`, the Potency result in [1], in assay [2], in [3], in [4], in assay [8] and in assay [9] was “inactive” in each case. For the same molecule, the Potency result in assay [6] and in [10] was “inactive” in each case.

Turning to `CC(C)OCC1CO1` (stereo not drawn), the Potency entry in [1], in assay [7], in assay [3], in [4], in assay [5] and in [8] was “inactive” each time. Besides, the Potency result in [9] and in [10] was “inactive” in each case.

`O=C(OCCOCCO)c1ccccc1Nc1cccc(C(F)(F)F)c1`: the Potency entry in [1], in [2], in assay [3], in assay [4], in assay [5] and in assay [8] was “inactive” in each case. Moreover, the Potency entry in assay [9] and in [6] was “inactive” each time.

`Cc1nccn1-c1ccc(Sc2cccc(C3(C(N)=O)CCOCC3)c2)cc1`: the Potency entry in [1], in [2], in [3], in [9], in [6] and in assay [10] was “inactive” in each case. The Potency in assay [5] is 1.38 µM (active).

For the molecule `O=C(CS)OCCOC(=O)CS`, the Potency entry in assay [1], in [7], in [3], in assay [4], in assay [5] and in assay [8] was “inactive” throughout. Also, the Potency entry in [9], in assay [6] and in [10] was “inactive” each time.

As for `CCOCCn1c(C2CCN(CCc3ccc(C(C)(C)C(=O)O)cc3)CC2)nc2ccccc21`, the Potency entry in assay [1], in assay [2], in assay [3], in assay [4], in assay [5] and in assay [8] was “inactive” each time. The Potency result in assay [9] and in [6] was “inactive” in each case.

Regarding `O=C(CCCN1CCC(O)(c2ccc(Br)cc2)CC1)c1ccc(F)cc1`, the Potency result in [1], in assay [3], in [4], in assay [9], in [6] and in assay [10] was “inactive” each time. Besides, the Potency in assay [7] is 26.8 µM (active); in [5], 10.7 µM (active); in [8], 8.49 µM (active).

For `O=C(CCCCCCC(=O)Nc1ccccc1)NO`, the Potency entry in assay [1], in assay [2], in assay [3], in [9], in [6] and in [10] was “inactive” throughout. The results for the Potency in assay [7] and in assay [5] were 2.68 µM (active) and 2.39 µM (active), respectively.

With `CCOC(=O)/C=C/C(=O)O`, the Potency result in assay [1], in assay [7], in [3], in [4], in assay [5] and in [8] was “inactive” in each case. Moreover, the Potency entry in [9], in assay [6] and in assay [10] was “inactive” throughout.

In the case of `CNC(=S)NC`, the Potency result in [1], in assay [2], in [3], in assay [4], in assay [5] and in [8] was “inactive” in each case. Besides, the Potency entry in [10] was “inactive”.
